Compound activity from PubChem BioAssay.
D1 antagonist = blocks dopamine activation of the human D1 receptor; P21728; HEK293 TREx D1 cells, calcium flux, dopamine EC80; stronger effect = lower value; activity change, negative = inhibition, % at 10 µM; 360,000 compounds, 3.2% hits; AID 504652; in the data active = activity change below about -30%; note: % is set by controls: 0 for no effect and ±100 for the full control effect
Target sequence (P21728 whole entry, looked up): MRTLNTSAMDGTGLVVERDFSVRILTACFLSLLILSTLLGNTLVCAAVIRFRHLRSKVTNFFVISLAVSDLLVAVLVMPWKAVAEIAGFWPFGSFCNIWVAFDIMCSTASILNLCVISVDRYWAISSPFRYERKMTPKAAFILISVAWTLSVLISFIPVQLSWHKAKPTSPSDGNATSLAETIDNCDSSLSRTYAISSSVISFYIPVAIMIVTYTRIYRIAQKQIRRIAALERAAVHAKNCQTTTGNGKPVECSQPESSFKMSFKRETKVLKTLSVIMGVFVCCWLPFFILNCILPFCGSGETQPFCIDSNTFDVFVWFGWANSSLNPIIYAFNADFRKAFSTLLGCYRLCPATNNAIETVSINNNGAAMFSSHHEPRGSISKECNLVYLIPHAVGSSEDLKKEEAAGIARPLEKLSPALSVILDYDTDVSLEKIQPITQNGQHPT
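Cells carrying a force-coupled, tetracycline-inducible human D1 receptor report calcium flux. Each well gets a 10 s baseline, compound with 180 s monitoring, then an EC80 dopamine stimulus with a second 180 s kinetic read.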
D1 agonist = activates the human D1 dopamine receptor. P21728. HEK293 T-REx D1 cells, calcium flux, agonist mode. activation, % at 2 µM. 360,000 compounds, 1% hits; note: 0% is about no effect
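Agonism was scored from calcium flux recorded over 180 s (1 read/s) after pintool compound addition, following a 10-cycle baseline. Cells were inducible force-coupled HEK293 TREx D1, plated overnight at 30 C and loaded with no-wash calcium dye.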
TRHR PAM = TRH receptor (human) allosteric enhancement; P34981; TRHR cells, fluo-8 calcium fluorescence, EC20 TRH enhancement; enhancement, % at 2 µM; 360,000 compounds, 0.66% hits; AID 493056; in the data active = enhancement above about 30%; note: 0% is about no effect
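TRHR-expressing cells loaded with fluo-8 calcium dye were read kinetically (ex 480/em 530) during compound addition, then stimulated with an EC20 of TRH (10 nM final). Enhancement of the Gq-mediated intracellular calcium response was scored.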
TRHR agonist = agonists of human TRH receptor. 360,000 compounds, 0.18% hits. activation, % at 2 µM. P34981. TRHR cells, calcium flux fluo-8, FDSS agonist mode. AID 493084; note: 0% is about no effect
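In this calcium-flux screen, cells bearing human TRHR are dye-loaded with fluo-8, baselined for 10 cycles, then exposed to library compounds; positive kinetic calcium responses during the agonist phase mark hits, with TRH as control.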
D1 PAM = enhances dopamine response at the human D1 receptor | HEK293 TREx D1 cells, calcium flux, dopamine EC20 potentiation | 360,000 compounds, 0.036% hits | potentiation, % at 10 µM | AID 504651 | P21728; in the data active = potentiation above about 30%; note: 0% is about no effect
Active calls of the source: *. Rows were chosen to be rich in hits. Some 4.6% of all compounds tested hit in one or more screens of this group. Cut-off read from the data, not from the text of the source, unless noted: active = activation above about 30%; inactive = the rest.

Screening COc1cccc(CN(C)CC2CCCN(CCc3ccccc3C)C2)c1 (configuration not stated) returned D1 antagonist -63.4*, D1 agonist 4.1, TRHR PAM -6.1, TRHR agonist 0.1 and D1 PAM -2.8.
`CCOc1ccc(NC(=O)Nc2c[nH]c(=O)[nH]c2=O)cc1` gave D1 antagonist -1.7, D1 agonist 1.7, TRHR PAM 17.2, TRHR agonist 0.7 and D1 PAM 1.9.
Screening Cc1ccc(-c2nnc(Nc3ccc(O)cc3)c3ccccc23)cc1S(=O)(=O)NCC1CCCO1 (configuration not stated) returned D1 antagonist -16.4, D1 agonist -0.3, TRHR PAM 1.3, TRHR agonist -0.3 and D1 PAM -1.9.
For COc1ccc(O)c(C(=O)c2cnn(C(=O)c3cc(C)oc3C)c2)c1 the results were D1 antagonist -46.2*, D1 agonist 1.8, TRHR PAM -4.6, TRHR agonist 0.0 and D1 PAM -8.6.
Screening CCOC(=O)CSc1nc2c([nH]c3ccccc32)c(=O)n1-c1ccc(OCC)cc1 returned D1 antagonist 8.2, D1 agonist 3.3, TRHR PAM 1.6, TRHR agonist 0.4 and D1 PAM 1.2.
`Cc1cccc(CS(=O)(=O)c2ncc(Cl)c(C(=O)NCc3ccccc3)n2)c1` gave D1 antagonist -32.5*, D1 agonist 2.1, TRHR PAM -13.9, TRHR agonist -1.2 and D1 PAM -6.5.
`NS(=O)(=O)c1ccc(NC=C2C(=O)OC3(CCCCC3)OC2=O)cc1` gave D1 antagonist 5.9, D1 agonist 11.0, TRHR PAM 32.9*, TRHR agonist -0.4 and D1 PAM -0.3.
`COc1ccc(-c2cn3c(n2)sc2cc(C(=O)Nc4ccc(C)c(C)c4)ccc23)cc1` gave D1 antagonist 4.5, D1 agonist 8.6, TRHR PAM -6.8, TRHR agonist 0.1 and D1 PAM -4.2.
For COc1ccc(NC(=O)N2CCN(c3cccc(C(F)(F)F)c3)CC2)cc1OC the results were D1 antagonist -5.6, D1 agonist 14.5, TRHR PAM -4.6, TRHR agonist -0.3 and D1 PAM -10.4.
`S=C(NC1CCCC1)NC1CC1` gave D1 antagonist -40.6*, D1 agonist 5.8, TRHR PAM 18.0, TRHR agonist 0.5 and D1 PAM -5.3.
`CC1(C)CC(=O)C2=C(C1)Nc1ccccc1N1C(=O)c3ccccc3C21` (configuration not stated) gave D1 antagonist -42.3*, D1 agonist 5.1, TRHR PAM -5.8, TRHR agonist 1.4 and D1 PAM -1.5.
Screening COc1ccc(OC)c(CCNC(=O)Cn2nc(C)c3c(C)n(-c4ccc(C)cc4)nc3c2=O)c1 returned D1 antagonist 1.2, D1 agonist 1.7, TRHR PAM -2.2, TRHR agonist -0.8 and D1 PAM -2.6.
`Cc1nc2sccn2c(=O)c1S(=O)(=O)NCc1ccccc1Cl` gave D1 antagonist 7.7, D1 agonist 2.3, TRHR PAM 2.3, TRHR agonist 0.7 and D1 PAM -4.0.
Screening C/C(O)=c1/ccc2cccc3nc(C)nc1c23 returned D1 antagonist -0.9, D1 agonist 47.0*, TRHR PAM -0.5, TRHR agonist 11.3 and D1 PAM 4.2.
COc1ccc(-c2[nH]c(-c3ccc(Cl)cc3)nc2SCC(=O)Nc2nccs2)cc1 was read as D1 antagonist -31.7*, D1 agonist 0.4, TRHR PAM -8.4, TRHR agonist 0.0 and D1 PAM -5.5.
For N#CC(C(=O)NC1CCCCC1)c1nc2ccccc2nc1N1CCN(c2ccccc2F)CC1 (configuration not stated) the results were D1 antagonist -34.7*, D1 agonist 10.4, TRHR PAM -5.5, TRHR agonist 0.9 and D1 PAM -2.6.
`Cc1ccc(/C=C2\SC(=S)N(NS(=O)(=O)c3ccc(C)cc3)C2=O)cc1` gave D1 antagonist 1.9, D1 agonist -2.8, TRHR PAM -4.0, TRHR agonist -0.6 and D1 PAM -7.0.
For O=C(CSc1cccc2cccnc12)N/N=C/c1ccc(F)cc1 the results were D1 antagonist -49.9*, D1 agonist 1.8, TRHR PAM 5.2, TRHR agonist -1.0 and D1 PAM -9.3.
CCOC(=O)c1ccc(-n2nc(C)cc2C)cc1 was read as D1 antagonist 4.9, D1 agonist 1.8, TRHR PAM 0.0, TRHR agonist -0.5 and D1 PAM -6.2.
Screening Cc1ccc(NC(=O)C(Cc2ccccc2)N2Cc3ccccc3C2=O)cc1Cl (configuration not stated) returned D1 antagonist -1.8, D1 agonist 0.8, TRHR PAM 11.1, TRHR agonist 1.5 and D1 PAM 1.1.
`CC(C)(C)NC(=O)CSc1nnnn1C(C)(C)C` gave D1 antagonist -37.8*, D1 agonist 3.9, TRHR PAM -2.9, TRHR agonist 0.2 and D1 PAM -9.8.
CCOc1cc(CNC(=O)NC2COc3ccccc3C2)cc(OCC)c1OCC (configuration not stated) was read as D1 antagonist -18.8, D1 agonist 1.9, TRHR PAM -1.8, TRHR agonist -1.1 and D1 PAM -0.8.
`CS(=O)(=O)C1=NSC2=NC(=O)/C(=C\c3cccn3-c3ccc(Cl)cc3)C(=N)N21` gave D1 antagonist -35.7*, D1 agonist 3.5, TRHR PAM -5.3, TRHR agonist 0.3 and D1 PAM -5.0.
`O=C(NCc1ccncc1)Nc1cccc([N+](=O)[O-])c1` gave D1 antagonist -7.3, D1 agonist 7.7, TRHR PAM -3.2, TRHR agonist 0.5 and D1 PAM -3.5.
Screening COC(=O)Cc1ccc(NC(=S)NCCC(C)C)cc1 returned D1 antagonist -28.4, D1 agonist 10.9, TRHR PAM -0.4, TRHR agonist -0.1 and D1 PAM -1.6.
Screening O=C(Nc1cccc(Cl)c1)Nc1cnccn1 returned D1 antagonist -45.4*, D1 agonist 13.0, TRHR PAM -6.1, TRHR agonist 0.2 and D1 PAM -7.4.
For CCCN1C(=O)/C(=C/c2c(N3CCNC(=O)C3CC(=O)OC)nc3c(C)cccn3c2=O)SC1=S (configuration not stated) the results were D1 antagonist -30.1*, D1 agonist 265.3*, TRHR PAM 17.0, TRHR agonist 75.7* and D1 PAM 15.2.
For O=C(NCCc1cccc(Cl)c1)c1cccc([N+](=O)[O-])c1 the results were D1 antagonist -42.4*, D1 agonist 3.6, TRHR PAM -3.3, TRHR agonist -1.6 and D1 PAM -3.9.
For O=C(CCCCCl)Nc1c2c(nc3ccccc13)CCC2 the results were D1 antagonist 20.4, D1 agonist 0.7, TRHR PAM -3.9, TRHR agonist 0.5 and D1 PAM 0.3.
